Laboratory results as given in PubChem BioAssay AID1159580 (chemical genetic matrix, 2015).
The whole screen tested about 5,500 compounds, of which about 2,000 (36%) were called active. About 18% were inconclusive and are not listed. No stated cut-off is given here; in the data, active means normalized growth mostly below about 0.91 (no sharp cut-off); inconclusive means no clear call, values can overlap the other calls; inactive means mostly above about 0.92. The list shows a part of the results.

Assay: chemical genetic growth profiling, strain panel (AID 1159580);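 further: tested at 20 µM; growth read once vehicle control cultures reached saturation at 30 °C; 1 = growth at the plate median or of vehicle wells; lower values mean less growth of the strain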
Details: growth OD

Measured: normalized growth

CC(C)NC[C@H](O)COc1cccc2ccccc12
inactive: S. cerevisiae deletion strains, locus YJR066W, strain TOR1, active compounds read low 0.996 | S. cerevisiae deletion strains, locus YKL009W, strain mrt4, active compounds read low 1.03 | S. cerevisiae deletion strains, locus YKL068W, active compounds read low 1.01 | S. cerevisiae deletion strains, locus YKL085W, strain MDH1 (second series), active compounds read low 0.999 | S. cerevisiae deletion strains, locus YKL085W, strain MDH1, active compounds read low 0.999 | S. cerevisiae deletion strains, locus YKL160W, strain elf1, active compounds read low 0.992 | S. cerevisiae deletion strains, locus YKR001C, strain vps1, active compounds read low 1.04 | S. cerevisiae deletion strains, locus YKR026C, strain gcn3, active compounds read low 0.978 | S. cerevisiae deletion strains, locus YKR091W, strain srl3, active compounds read low 0.99 | S. cerevisiae deletion strains, locus YLL001W, strain dnm1, active compounds read low 0.98 | S. cerevisiae deletion strains, locus YLL026W, active compounds read low 0.98 | S. cerevisiae deletion strains, locus YLL041C, strain sdh2, active compounds read low 0.997 | S. cerevisiae deletion strains, locus YLR027C, strain aat2, active compounds read low 0.987 | S. cerevisiae deletion strains, locus YLR039C, strain RIC1, active compounds read low 1.05 | S. cerevisiae deletion strains, locus YLR058C, strain SHM2, active compounds read low 1.01 | S. cerevisiae deletion strains, locus YLR102C, strain apc9, active compounds read low 1.02 | S. cerevisiae deletion strains, locus YLR113W, strain HOG1, active compounds read low 1 | S. cerevisiae deletion strains, locus YLR221C, strain rsa3, active compounds read low 0.991 | S. cerevisiae deletion strains, locus YLR258W, strain gsy2, active compounds read low 0.985 | S. cerevisiae deletion strains, locus YLR262C, strain YPT6 (second series), active compounds read low 0.974 | S. cerevisiae deletion strains, locus YLR262C, strain YPT6, active compounds read low 1.02 | S. cerevisiae deletion strains, locus YLR268W, strain sec22, active compounds read low 1.01 | S. cerevisiae deletion strains, locus YLR320W, strain mms22, active compounds read low 0.973 | S. cerevisiae deletion strains, locus YLR330W, strain CHS5, active compounds read low 1.01 | S. cerevisiae deletion strains, locus YLR342W, strain FKS1 (second series), active compounds read low 0.963 | S. cerevisiae deletion strains, locus YLR342W, strain FKS1, active compounds read low 0.986 | S. cerevisiae deletion strains, locus YLR357W, strain rsc2, active compounds read low 0.978 | S. cerevisiae deletion strains, locus YLR370C, strain arc18, active compounds read low 0.999 | S. cerevisiae deletion strains, locus YLR371W, strain rom2, active compounds read low 1.03 | S. cerevisiae deletion strains, locus YLR384C, strain iki3, active compounds read low 0.963 | S. cerevisiae deletion strains, locus YLR418C, strain cdc73, active compounds read low 1.02 | S. cerevisiae deletion strains, locus YML016C, strain PPZ1, active compounds read low 1 | S. cerevisiae deletion strains, locus YML032C, strain rad52, active compounds read low 0.997 | S. cerevisiae deletion strains, locus YML120C, strain ndi1, active compounds read low 1 | S. cerevisiae deletion strains, locus YML124C, strain tub3, active compounds read low 1.02 | S. cerevisiae deletion strains, locus YMR058W, strain fet3, active compounds read low 0.995 | S. cerevisiae deletion strains, locus YMR078C, strain ctf18, active compounds read low 1.03 | S. cerevisiae deletion strains, locus YMR125W, strain sto1, active compounds read low 0.966 | S. cerevisiae deletion strains, locus YMR129W, active compounds read low 0.988 | S. cerevisiae deletion strains, locus YMR205C, strain PFK2, active compounds read low 0.971 | S. cerevisiae deletion strains, locus YMR223W, strain ubp8, active compounds read low 1.06 | S. cerevisiae deletion strains, locus YMR231W, strain pep5, active compounds read low 0.988 | S. cerevisiae deletion strains, locus YMR263W, strain SAP30, active compounds read low 1.01 | S. cerevisiae deletion strains, locus YMR307W, strain GAS1, active compounds read low 1.06 | S. cerevisiae deletion strains, locus YNL067W, strain RPL9B, active compounds read low 1.03 | S. cerevisiae deletion strains, locus YNL071W, strain lat1, active compounds read low 0.997 | S. cerevisiae deletion strains, locus YNL183C, strain NPR1, active compounds read low 0.995 | S. cerevisiae deletion strains, locus YNL209W, strain ssb2, active compounds read low 0.987 | S. cerevisiae deletion strains, locus YNL233W, strain BNI4, active compounds read low 1.02 | S. cerevisiae deletion strains, locus YNL248C, strain rpa49, active compounds read low 0.989 | S. cerevisiae deletion strains, locus YNL250W, strain rad50, active compounds read low 1.04 | S. cerevisiae deletion strains, locus YNL271C, strain bni1, active compounds read low 1.02 | S. cerevisiae deletion strains, locus YNL298W, strain CLA4, active compounds read low 1.01 | S. cerevisiae deletion strains, locus YNL307C, strain MCK1, active compounds read low 1.02 | S. cerevisiae deletion strains, locus YNL322C, strain KRE1 (second series), active compounds read low 0.977 | S. cerevisiae deletion strains, locus YNL322C, strain KRE1, active compounds read low 1.01 | S. cerevisiae deletion strains, locus YNR049C, strain mso1, active compounds read low 0.989 | S. cerevisiae deletion strains, locus YNR052C, strain pop2, active compounds read low 1.01 | S. cerevisiae deletion strains, locus YOL012C, strain htz1 0.826 | S. cerevisiae deletion strains, locus YOL147C, strain pex11, active compounds read low 1.02 | S. cerevisiae deletion strains, locus YOR001W, strain rrp6, active compounds read low 0.994 | S. cerevisiae deletion strains, locus YOR061W, strain CKA2, active compounds read low 1 | S. cerevisiae deletion strains, locus YOR069W, strain VPS5, active compounds read low 1.01 | S. cerevisiae deletion strains, locus YOR070C, strain gyp1, active compounds read low 0.998 | S. cerevisiae deletion strains, locus YOR080W, strain dia2, active compounds read low 0.977 | S. cerevisiae deletion strains, locus YOR083W, strain WHI5, active compounds read low 1.01 | S. cerevisiae deletion strains, locus YOR106W, strain vam3, active compounds read low 0.997 | S. cerevisiae deletion strains, locus YOR136W, strain idh2, active compounds read low 1.03 | S. cerevisiae deletion strains, locus YOR144C, strain elg1, active compounds read low 1.02 | S. cerevisiae deletion strains, locus YOR184W, strain ser1, active compounds read low 1.03 | S. cerevisiae deletion strains, locus YOR231W, strain MKK1, active compounds read low 1.02 | S. cerevisiae deletion strains, locus YOR265W, strain rbl2, active compounds read low 0.988 | S. cerevisiae deletion strains, locus YOR270C, strain vph1, active compounds read low 1.03 | S. cerevisiae deletion strains, locus YOR290C, strain snf2, active compounds read low 0.988 | S. cerevisiae deletion strains, locus YOR316C, strain cot1, active compounds read low 1.03 | S. cerevisiae deletion strains, locus YPL051W, strain arl3, active compounds read low 0.993 | S. cerevisiae deletion strains, locus YPL055C, strain LGE1, active compounds read low 1.02 | S. cerevisiae deletion strains, locus YPL078C, strain atp4, active compounds read low 1.01 | S. cerevisiae deletion strains, locus YPL106C, strain sse1, active compounds read low 0.98 | S. cerevisiae deletion strains, locus YPL240C, strain hsp82, active compounds read low 0.999 | S. cerevisiae deletion strains, locus YPL241C, strain CIN2, active compounds read low 1.01 | S. cerevisiae deletion strains, locus YPL256C, strain CLN2, active compounds read low 1.07 | S. cerevisiae deletion strains, locus YPR119W, strain clb2, active compounds read low 1.03 | S. cerevisiae deletion strains, locus YPR141C, strain kar3, active compounds read low 1.02 | S. cerevisiae deletion strains, locus YPR163C, strain tif3, active compounds read low 1.02 | S. cerevisiae deletion strains, locus YPR167C, strain met16, active compounds read low 1.03 | S. cerevisiae deletion strains, strain wtn01, active compounds read low 1.01 | S. cerevisiae strains, strain wild type, active compounds read low 1.01
